In the supplement of paper PMC4894684 one finds parasite growth data, which are given here for 16 compounds.

Where a name gives a salt, the structure may show the parent alone. ± gives the standard deviation of the averaged measurements. A value given as a limit tells only on which side of the number the result lay.

This test relates to Toxoplasma gondii RH (in HFF). Briefly: parasite growth relative to the screen mean (all compounds = 100%); higher = less inhibition of parasite growth. Particulars: 5 µM; 72 h; oxygen 21 %. An outline of the steps: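 RH β-Gal–GFP Toxoplasma at MOI 1:5 was used to infect confluent human foreskin fibroblasts in 96-well plates within 2 h of pin-transferring compounds to 5 µM final. After 72 h at 21% O2, parasite number was determined by CPRG β-Gal assay against standard curves on the same plate. Growth is relative to the screen mean and averaged over two screens, with all compounds = 100%.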
Compound `CCN(CC)CC1CCCCN1CC(=O)N1c2ccccc2C(=O)Nc2cccnc21` (stereo unspecified) returned a parasite growth of 146 ± 36%. To `CN(Cc1ccccc1)C(=O)[C@H](Cc1ccc2ccccc2c1)NC(=O)[C@@H]1CCCN1C(=O)Nc1ccccc1[N+](=O)[O-]` belongs 110 ± 9.9%; to `CCC(=O)NC1CCc2cccc(OC)c2C1` (stereo unspecified), 84.3 ± 9.1%; to `CCCCCCCCCCC(C)(C)C(=O)Nc1c(OC)cc(OC)cc1OC`, 27.8 ± 5.4%.

`CCCOc1ccccc1-c1nc2[nH]nnc2c(=O)[nH]1` [Zaprinast] returned a parasite growth of 98.3 ± 14%. To `COc1ccc2cccc(N3CCN(CCNC(=O)c4ccc(F)cc4)CC3)c2c1` belongs 122 ± 20%.

In the case of `CCCCCCCCc1ccc(-c2ccc(C(=O)O)cc2)cc1`, the parasite growth worked out at 111 ± 17%. `NS(=O)(=O)c1nn2cc(-c3ccccc3)nc2s1` gave a parasite growth of 108 ± 28%. To `O=C1C=CC(=O)C2=C1C1c3ccccc3C2c2ccccc21` belongs 137 ± 48%; to `Cc1c(NC(=O)N2CCOCC2)ccc2c1c1ccccc1n2C(C)C`, 144 ± 4.9%. To `CO[C@@H]1[C@H](O)[C@@H](CO)O[C@H]1n1cnc2c(NC3CCCCC3)ncnc21` belongs 103 ± 24%.

`COc1ccccc1N1CCN(CCN2C(=O)CC3(CCCC3)CC2=O)CC1` [BMY 7378 dihydrochloride] registered a parasite growth of 81.06 ± 0.29%. The value for `[O-][S+](c1ccccc1)c1ccc2nnnn2n1` (stereo unspecified) was 111.89 ± 0.016%; that for `CCS(=O)(=O)N(C)[C@H]1c2cc(C#N)ccc2OC(C)(C)[C@@H]1O` (racemic) [Chromanol 293B] was 142 ± 10%. To `COc1nccc(-c2c(-c3ccc(F)cc3)ncn2C2CCC(O)CC2)n1` (stereo unspecified) belongs less than 0%; to `COCCNC(=O)COc1ccc(OCCNC[C@H](O)COc2ccccc2)cc1` [ZD 7114 hydrochloride], 123 ± 7%.
